HCMV inh – blocks human cytomegalovirus replication | HFF cells, HCMV-luciferase reporter, 72 h; stronger effect = lower value | activity change, negative = inhibition, % at 57.5 µM | 410,000 compounds, 4.5% hits; in the data active means activity change below about -60%; inconclusive means no clear call, values can overlap the other calls; inactive means above about -39%
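Screen run at 2 compound doses on HFFs infected with reporter HCMV, MOI 1 PFU/cell. Luciferase activity from cell lysates at 72 h post infection gave inhibition relative to buffer-only and Salinomycin wells.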
Pf growth 96h – P. falciparum growth inhibition at 96 hour, primary screen for plastid delayed-death inhibitors | AID 504834 | Potency, µM (doses to about 28.7 µM), most hits filed as inhibitors | 320,000 compounds, 6.9% hits | P. falciparum luciferase reporter growth, 96 h
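Two parasite generations (96 h, 37 C, 5% CO2) of compound exposure in infected erythrocytes (0.05% parasitemia, 2% hematocrit). Luciferase-reporter P. falciparum; decreased luminescence indicates inhibited growth, aimed at apicoplast-acting delayed death.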
Pf growth 48h – P. falciparum growth inhibition at 48 hours (one generation). Potency, µM (highest dose often 28.7 µM), usual class: inhibitors. P. falciparum luciferase growth in erythrocytes, 48 h. 310,000 compounds, 5.9% hits. AID 504832
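Cell-based growth assay: transgenic P. falciparum expressing firefly luciferase, cultured in red cells within RPMI 1640 containing 0.5% w/v Albumax, 24 mM bicarbonate and gentamycin. A drop in luciferase activity indicates inhibition.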
Lassa entry inh – Lassa virus entry inhibition | Lassa virus pseudotype entry inhibition, cell reporter | Potency, µM (highest dose often 37.9 µM), hits mostly inhibitors | 300,000 compounds, 1.2% hits; calls by dose curve; tested in HEK293 cells; further: nearly all actives have a fitted effect of over 50% in size
HCV inh – HCV inhibition; Huh7.5.1 HCVcc-Cre infection, luciferase reporter, 44 h; Potency, µM (doses to about 41.8 µM), actives largely listed as inhibitors; 340,000 compounds, 3.4% hits; AID 651820
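Luciferase read-out (15 sec integration) after a 15 min room-temperature substrate step quantifies HCVcc-Cre infection. Cells, 1,000 per well, had compound added 4 h post-plating, then virus at ~0.5 moi, and were cultured 44 h.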
Marburg entry inh – Marburg virus entry inhibition. Potency, µM (series often up to 37.8 µM), usual class: inhibitors. Marburg virus pseudotyped entry inhibition, cell reporter. 300,000 compounds, 1.8% hits; calls by dose curve; tested in HEK293 cells
Of the large screens only hits and unclear results are named; the others gave an inactive call. Shown are actives, neighbours in structure and some others; about 14% of the full set was active somewhere. Unless noted, the call rests on the fitted dose curve; in most records, active means well fitted inhibition curve with a large enough effect; inconclusive means small, poorly fitted or top-dose-only effect, or another doubt; inactive means no such curve, though single readings can be large or run the other way.

C=CCN(C(=O)Nc1ccccc1)C1CC(=O)N(c2ccc(OC)cc2)C1=O (configuration not stated)	Pf growth 96h 12µM
CCSc1ccccc1C(=O)N1CCN(c2ccccc2F)CC1	HCMV inh -103.1, Pf growth 48h inconclusive
COc1ccccc1C(=O)Nc1ccccc1N1CCN(C(=O)c2ccc(Cl)cc2)CC1	Pf growth 96h inconclusive, Pf growth 48h 8.28µM, Lassa entry inh inconclusive, HCV inh inconclusive, Marburg entry inh inconclusive
COc1ccc2c(c1)c(C(O)CN1CCC(Cc3ccccc3)CC1)c(C)n2C (configuration not stated)	Pf growth 96h 10µM, Pf growth 48h 13µM, Lassa entry inh inconclusive, HCV inh inconclusive, Marburg entry inh inconclusive
COc1ccc(C[C@H]2CN3C(=NC[C@@H]3Cc3ccc(O)cc3)N2C[C@H](C)NC(=O)CCC2CCCCC2)cc1	Pf growth 96h 0.93µM, Pf growth 48h 2.1µM (no result: Lassa entry inh, Marburg entry inh)
Cc1ccccc1NC(=O)N1C2CCCC1CC(NC(=O)C1CC1)C2 (configuration not stated)	Pf growth 96h 9.3µM, Lassa entry inh inconclusive
Cc1cccc(CNc2nc3cnc(-c4ccc(F)cc4)cc3n2C)c1	none (no result: Pf growth 96h, Pf growth 48h, Lassa entry inh, HCV inh, Marburg entry inh)
CN(C(=O)Nc1ccc(Cl)cc1Cl)[C@H]1c2cc(Br)ccc2OC[C@H]1CO	Pf growth 96h inconclusive, Pf growth 48h 8.3µM, HCV inh 13µM, Marburg entry inh inconclusive
Cc1ccc(C(=O)NC2CCN(CCCC(=O)c3ccc(F)cc3)CC2)cc1	Pf growth 96h inconclusive, Pf growth 48h 10µM
Cc1cnn(-c2nc(-c3cccs3)cc(C(F)(F)F)n2)c1	Pf growth 96h inconclusive, HCV inh 10µM
O=C(Nn1c(O)c(C=C2N=c3ccccc3=N2)sc1=S)c1ccccc1Cl	HCMV inh -91, Pf growth 96h inconclusive, Lassa entry inh inconclusive (no result: Pf growth 48h)
CCCN(Cc1ccccc1)C(=S)Nc1cccc(C(F)(F)F)c1	Pf growth 96h inconclusive, Lassa entry inh inconclusive, HCV inh inconclusive, Marburg entry inh inconclusive
COc1cc(C(=O)NCC(c2ccco2)N2CCc3ccccc32)cc(OC)c1OC (configuration not stated)	Lassa entry inh inconclusive, HCV inh inconclusive, Marburg entry inh inconclusive
Cc1ccc(S(=O)(=O)NCCC(=O)N2CCN(Cc3ccccc3)CC2)cc1	none
O=C(N[C@@H](Cc1ccccc1)C(=O)Nc1ccc(F)cc1)C1CCNCC1	none
C[C@H](CO)N1C[C@H](C)[C@@H](CN(C)C(=O)Cc2cccnc2)Oc2ncc(C#CCc3ccccc3)cc2C1=O	none (no result: Pf growth 96h, Pf growth 48h, Lassa entry inh, HCV inh, Marburg entry inh)
Cc1nc(-n2nc(C)c(Cc3ccccc3Cl)c2C)sc1C(=O)Nc1ccccc1F	none (no result: Pf growth 96h, Pf growth 48h, HCV inh)
COc1ccccc1/C=C/C(=O)OCC(=O)c1c[nH]c2ccccc12	Pf growth 96h inconclusive, Pf growth 48h inconclusive, HCV inh inconclusive, Marburg entry inh inconclusive
CSc1ccc(CNc2ncc(-c3ccccc3)n2C)cc1	none (no result: Pf growth 96h, Pf growth 48h, HCV inh, Marburg entry inh)
CC1CCN(C(=O)C2CCCN(S(=O)(=O)c3cccc4nsnc34)C2)CC1 (configuration not stated)	none
Cc1nnc(NC(=O)CSc2ncc(-c3ccccc3)[nH]2)s1	none (no result: Lassa entry inh, Marburg entry inh)
CN(C)c1ccc(NC(=O)Nc2csc3ccccc23)cc1	Pf growth 96h 5.2µM, Pf growth 48h inconclusive, Marburg entry inh inconclusive
COc1cc(C2N=C(N)Nc3nc4ccccc4n32)ccc1OCC(=O)O (configuration not stated)	none (no result: Pf growth 96h, Pf growth 48h, HCV inh)
Fc1cc(Br)ccc1Nc1nc2ccccc2n2nnnc12	HCMV inh -73 (no result: Lassa entry inh, Marburg entry inh)
COc1cccc(NC(=S)N2C3CCCC2CC(NC(=O)C2CC2)C3)c1 (configuration not stated)	none
CCc1ccc(C(=O)NNC(=O)CCN2CCN(Cc3ccccc3)CC2)cc1	Pf growth 48h 2.3µM, Marburg entry inh inconclusive
COc1ccc(CNC(=O)CCC(=O)N2CCN(S(=O)(=O)c3cc([N+](=O)[O-])ccc3C)CC2)cc1	Pf growth 48h inconclusive
CC1CCC(Nc2nc3c(-c4ccc(Cl)cc4)nnn3c3ccccc23)CC1 (configuration not stated)	Lassa entry inh inconclusive (no result: Pf growth 96h, Pf growth 48h, HCV inh)

High-throughput results as filed in PubChem.
